Cy5 interf NS3h: enhances or quenches Cy5 fluorescence in NS3h assay; Cy5-dT15 DNA with NS3h, fluorescence interference; actives lie on both sides; signal over control mean, under 1 quenches; fluorescence interference ratio at 100 µM; 16,000 compounds, 6% hits; AID 720488;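 active = compound fluorescence over control fluorescence at most 0.8, a quencher, or at least a set upper limit, an enhancer; inactive = ratio between 0.8 and the set upper limit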
NS3h inh CB: hepatitis C NS3 helicase inhibition, primary screen. AID 687043. inhibition, % at 100 µM. NS3h Cy5-dT15 DNA binding, fluorescence polarization. 16,000 compounds, 1.6% hits;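 active = inhibition above the average over every tested compound plus 3 SD, cut at about 40% in these data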
NS3h confirm: hepatitis C NS3 helicase inhibition, confirmation; inhibition, % at 100 µM; 240 compounds, 20% hits; shares compounds with NS3h inh CB; AID 720485; NS3h binding to Cy5-dT15 DNA, fluorescence polarization;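 active = percent inhibition of 50% or more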
SSB-DNA FP CB: counter-screen for HCV NS3 helicase inhibitors: E. coli SSB binding; 240 compounds, 40% hits; AID 720486; E. coli SSB binding Cy5-dT15, fluorescence polarization; inhibition, % at 100 µM; shares compounds with NS3h inh CB;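 active = inhibition of at least 50%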;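 also: displacers lower Cy5 polarization so higher inhibition means more SSB displaced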
Target sequence (P0AGE0 whole entry, looked up): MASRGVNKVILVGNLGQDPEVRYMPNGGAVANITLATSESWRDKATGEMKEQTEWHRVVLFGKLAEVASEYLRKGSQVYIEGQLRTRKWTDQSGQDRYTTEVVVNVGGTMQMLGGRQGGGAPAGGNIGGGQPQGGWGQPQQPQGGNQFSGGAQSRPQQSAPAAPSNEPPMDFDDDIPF
Cy5 SSB fluor CB: counter-screen for HCV NS3 helicase inhibitors: fluorescence interference | shares compounds with NS3h inh CB | Cy5-dT15/E. coli SSB fluorescence interference; actives lie on both sides | fluorescence interference ratio at 100 µM | 240 compounds, 8% hits | AID 720487;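 active = fluorescence interference ratio at or above 1.2, signal boosting, or at or below 0.8, signal quenching; inactive = ratio between 0.8 and 1.2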;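 also: ratio of compound well signal to mean negative control signal so 1 means no effect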
Cy5 interf conf: Cy5 fluorescence interference, confirmation counter-screen; shares compounds with NS3h inh CB; Cy5-dT15 DNA/NS3h fluorescence interference counterscreen; fluorescence interference ratio at 100 µM, hits read low; 240 compounds, 44% hits;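 active = fluorescence interference ratio at or below 0.8 quencher or at or above a set limitenhancer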;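 also: ratio of compound fluorescence to mean of negative controls so 1 means no interference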
An asterisk follows results filed as active; . = no result shown. In the library only some 6.9% were active in any assay of this set; here they are far more common.

SMILES	Cy5 interf NS3h	NS3h inh CB	NS3h confirm	SSB-DNA FP CB	Cy5 SSB fluor CB	Cy5 interf conf
Cc1ccc(/C=C2\C=C(c3ccc(Cl)cc3)OC2=O)cc1[N+](=O)[O-]	0.97	-4	.	.	.	.
COc1ccc(NC(=O)C(=O)NCc2ccccc2)cc1Cl	1	10	.	.	.	.
CCCNS(=O)(=O)c1ccccc1[N+](=O)[O-]	0.92	4	.	.	.	.
CCOc1ccc(N2C(=O)NC(=O)/C(=C\c3ccc(-c4ccccc4C(=O)O)o3)C2=O)cc1	1	67*	41	39	0.96	0.95
CCC(CC)C(=O)Nc1cc(OC)ccc1OC	0.97	1	.	.	.	.
Cc1ccc(C(=O)N2CCN(c3ccc([N+](=O)[O-])cc3)CC2C)cc1 (stereo not given)	0.98	16	.	.	.	.
CCOC(=O)c1sc(NC(=O)CCCOc2ccc(Cl)cc2Cl)nc1C	0.97	22	2	2	0.97	0.75*
COc1ccc2c(c1)C1C=CCC1C(C(=O)O)N2 (stereo not given)	1.2	84*	59*	108*	1.5*	0.94
COC(=O)c1ccccc1NC(=O)CN(c1ccc(OC)cc1)S(=O)(=O)c1ccc(C)cc1	1	12	.	.	.	.
N=C1S/C(=C\c2ccc(-c3cccc(C(=O)O)c3)o2)C(=O)N1c1ccc2c(c1)OCO2	0.81	71*	20	107*	0.82	0.92
CC(=O)CC(=O)NC(C)c1ccccc1 (stereo not given)	0.97	3	.	.	.	.
CCOc1ccc(C(=O)Nc2ccc(-c3cc4ccccc4oc3=O)c(C)c2)cc1Cl	0.96	-2	.	.	.	.
COCCNC(=O)c1cc2nc(-c3ccccc3)cc(-c3ccccc3)n2n1	0.94	18	.	.	.	.
O=C1NC(=S)S/C1=C\c1ccc(Oc2ccc([N+](=O)[O-])cn2)cc1	1	39	26	4	0.98	0.72*
O=C1/C(=C\c2ccc(-c3cccc(Cl)c3)o2)SC(=S)N1CCS(=O)(=O)O	0.84	84*	46	98*	0.82	0.88
COc1ccc(OC)c(C2C(=C(O)c3ccccc3)C(=O)C(=O)N2Cc2cccnc2)c1 (stereo not given)	1.1	-13	.	.	.	.
O=C1NN(c2ccc(F)c(Cl)c2)C(=O)/C1=C\c1ccc(-c2cccc(C(=O)O)c2)o1	0.8*	43*	13	27	0.92	0.96
COc1cccc(CN2CCN(Cc3ccc(Br)cc3)CC2)c1OC	0.92	-10	.	.	.	.
CCc1ccccc1NC(=O)c1cc2n(n1)C(C(F)(F)F)CC(c1ccccc1)N2 (stereo not given)	1	6	.	.	.	.
O=C1NN(c2ccc(Br)cc2)C(=O)/C1=C\c1ccc(-c2cccc(C(=O)O)c2)o1	0.93	23	.	.	.	.
COc1ccc(N(CC(=O)Nc2ccc(Br)cc2)S(=O)(=O)c2ccc(C)cc2)c(OC)c1	1.1	21	.	.	.	.
CCCN1C(=O)/C(=C2\SC(=S)N(c3ccc(OCC)cc3)C2=O)c2ccccc21	0.98	5	.	.	.	.
Cc1ccc(C(=O)Nc2nc(-c3ccccc3)cs2)cc1[N+](=O)[O-]	1	10	.	.	.	.
CCc1ccc(S(=O)(=O)Nc2cc(Br)c(O)c3ccccc23)cc1	0.98	4	.	.	.	.
CCOc1cccc(C(=O)Nc2cccc(OC)c2)c1	0.95	9	.	.	.	.
SMILES	Cy5 interf NS3h	NS3h inh CB	NS3h confirm	SSB-DNA FP CB	Cy5 SSB fluor CB	Cy5 interf conf
NS(=O)(=O)c1ccc(-c2ccc(/C=C3/C(=O)NN(c4cccc(Cl)c4)C3=O)o2)cc1	1	7	.	.	.	.
COc1ccc(OC)c(N2C(=O)NC(=O)C(=Cc3cccs3)C2=O)c1	1	95*	38	7	0.98	0.81
CC(/C=C1\SC(=S)N(C(C(=O)O)c2ccccc2)C1=O)=C\c1ccccc1 (stereo not given)	0.94	24	4	5	0.97	0.69*
COc1ccc(C2CC(C(F)(F)F)n3ncc(C(=O)NCCc4ccccc4)c3N2)cc1OC (stereo not given)	0.92	21	.	.	.	.
Cc1ccc(N(Cc2ccc(C(=O)NCCSc3ccc(Cl)cc3)cc2)S(C)(=O)=O)cc1C	0.93	0	.	.	.	.
COc1ccc(OC)c(C(=O)c2c(C)oc3ccc(O)cc23)c1	0.97	10	.	.	.	.
